Bioassay records: PubChem, National Center for Advancing Translational Sciences (NCATS)
Compounds with a hit are over-represented: about 12% of the library has one in this group of screens.
Pf growth 48h: inhibits P. falciparum growth in the first generation, 48 h; Potency, µM (series often up to 28.7 µM), for inactives: top-dose activity change, negative = inhibition, usual class: inhibitors; hit rate 5.9% among 310,000; P. falciparum luciferase growth in erythrocytes, 48 h; also: % is scaled to controls: 0 for no effect and ±100 for the full control effect
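In quantitative HTS format, infected erythrocytes bearing luciferase-reporter parasites were treated for a single generation at 37 C. Luminescence after adding detection reagent served as the growth measure.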
Sm TGR inh: blocks Schistosoma mansoni thioredoxin glutathione reductase; Q962Y6; purified TGR, DTNB reduction, TNB absorbance 405 nm; Potency, µM (doses to about 114 µM), for the others: top-dose activity change, negative = inhibition, usual class: inhibitors; hit rate 3% among 360,000; also: % is scaled to controls: 0 for no effect and ±100 for the full control effect; nearly all actives have a fitted effect of over 60% in size
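First, TGR (20 nM dispensed) and NADPH were mixed with compound. Second, a 15 min room-temperature incubation followed. Third, further NADPH and then DTNB were added to start the reaction. Finally, TNB absorbance was monitored kinetically.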
Pf growth 96h: inhibits malaria parasite growth, 96 h | P. falciparum luciferase reporter growth, 96 h | Potency, µM (series often up to 28.7 µM), without a hit: at the highest dose activity change, negative = inhibition, actives largely listed as inhibitors | hit rate 6.9% among 320,000 | AID 504834; also: % is scaled to controls: 0 for no effect and ±100 for the full control effect
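Infected RBCs, 2% Hct / 0.05% parasitemia final; luciferase-reporter P. falciparum; cpd 96 h, 37 C, 5% CO2; luciferase detection reagent; luminescence.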
SARS PLP yeast: inhibitors of SARS-CoV papain-like protease in yeast; S. cerevisiae expressing SARS-CoV PLpro, growth rescue; Potency, µM (top dose mostly 32.9 µM), without a hit: top-dose activity, positive = growth rescue, actives largely listed as activators; hit rate 0.19% among 330,000; calls by dose curve; also: 0% is about no effect; nearly all actives have a fitted effect of over 55% in size
* hit, by the source's call; ? = inconclusive; . = no result shown; [ ] = dose if it differs, or a comment. Unless noted, calls follow the shape of the dose curve; as a rule, active = well fitted curve in the direction sought with a large enough effect; inconclusive = small, poorly fitted or top-dose-only effect, or another doubt; inactive = no such curve, though single readings can be large; an effect the other way counts as inactive or inconclusive. Potency is read from the fitted curve at half-maximal effect.

SMILES	Pf growth 48h	Sm TGR inh	Pf growth 96h	SARS PLP yeast
O=C(O)/C(=C\c1ccc(-c2ccccc2[N+](=O)[O-])o1)c1ccccc1	1.3%	35.5µM*	0.0%	0.0%
CCOCCc1nn2c(=O)cc(COC(=O)c3ccc(NC(=O)c4cccs4)cc3)nc2s1	.	11.4%	.	.
CCOc1cc(/C=N/Nc2nnc(C)n2N)ccc1O	?	50.1µM*	0.0%	-6.7%
O=C(c1ccc(Br)o1)N1CCCc2ccccc21	9.4%	6.0%	-5.7%	17.9%
CCN(CC)c1ccc(/C=C2\SC(=O)N(C(C)C)C2=O)o1	?	1.78µM*	?	-4.3%
Cc1nn(CC(N)=O)c(=O)c2ccccc12	?	0.0%	2.08µM*	-4.2%
C/C(=C\c1ccccc1)C1Nc2cccc3cccc(c23)N1	-26.0%	12.6µM*	50.5%	-14.3%
Cc1noc(C)c1CSCC(=O)Nc1ccc(S(C)(=O)=O)cc1	-17.0%	-15.0%	?	2.7%
O=C1Cc2cc(CCN3CCN(c4nsc5ccccc45)CC3)c(Cl)cc2N1	.	?	.	-4.9%
CCOC(=O)Nc1ccc2c(CN3CCN(S(=O)(=O)c4ccccc4F)CC3)cc(=O)oc2c1	9.28µM*	-10.1%	10.4µM*	0.4%
Cc1onc(-c2ccccc2)c1C(=O)NC(=S)NNC(=O)c1ccc(O)cc1	?	-11.3%	?	0.9%
CC1Cc2ccccc2C(CCc2ccccc2)=N1 (stereo not drawn)	-2.8%	6.5%	-6.2%	-0.4%
COc1cc(/C=N/N2C(=O)CSC2=S)cc(Br)c1O	0.0%	12.6µM*	5.1%	3.5%
O=C(Oc1ccc(NC2=C(Cl)C(=O)c3ccccc3C2=O)cc1)c1ccc([N+](=O)[O-])cc1	16.8%	-15.9%	30.9%	-1.7%
Cc1nc2cc(-c3ccccc3)nn2c(C)c1CCC(=O)N1CCN(c2ccc(F)cc2)CC1	.	5.1%	.	.
COc1ccc(Br)c(C(=O)N2CCN(S(=O)(=O)c3cccs3)CC2)c1	3.7µM*	7.8%	24.7%	0.7%
COc1ccc(C[C@H]2CN3C(=NC[C@@H]3C)N2CCNC(=O)CCC2CCCCC2)cc1	?	15.8µM*	?	0.0%
COc1ccc(CNC(=O)c2cnn(-c3ccc(C)cc3)c2-n2cccc2)cc1OC	.	2.4%	.	.
COc1cc(OC)cc(-c2c(-c3ccc(F)cc3)c3cc(-c4cnc(OC)nc4)ccc3n2C)c1	4.15µM*	-15.3%	4.65µM*	-2.0%
O=C(Nc1cc(N2CCOCC2)ncn1)NC1(C(F)(F)F)Oc2ccccc2O1	8.1%	12.6µM*	-4.3%	6.8%
COc1cc(CC(=O)NC(c2ccccc2)c2ccccc2)cc(OC)c1OC	?	8.3%	?	-4.9%
CN(C)Cc1c(O)ccc2oc(Cc3ccccc3)cc12	0.415µM*	-5.6%	15.2%	2.7%
COc1cc(/C=C2\C(=O)NC(=O)N(c3ccccc3)C2=O)cc(OC)c1OC	15.8%	?	?	11.0%
CC(C)N1CCN(Cc2ccc(OC3CCCC3)cc2)CC1CCO (stereo not drawn)	-13.0%	-26.7%	11.7µM*	-12.8%
COc1ccc(C)cc1NC(=S)N1CCN(c2ccccn2)CC1	24.5%	-0.2%	1.04µM*	-22.6%
SMILES	Pf growth 48h	Sm TGR inh	Pf growth 96h	SARS PLP yeast
Nn1cnnc1SCC(=O)N1CCc2ccccc2C1	13.5%	7.1%	-17.3%	-4.7%
Cc1cccc(NC(=O)C2CCC(CNS(=O)(=O)c3ccc4c(c3)CCCC(=O)N4)CC2)c1C (stereo not drawn)	.	0.4%	.	.
CCN(C(=O)c1ccc(S(=O)(=O)N2CCC(C)CC2)cc1)C1CCS(=O)(=O)C1 (stereo not drawn)	9.3%	0.2%	13.5%	3.5%
COc1ccc(NC(=O)c2cccc(N3CCCS3(=O)=O)c2)cc1OC	.	-2.0%	.	.
N#CC1=C(N)Oc2cc3ccccc3cc2C1c1cccnc1 (stereo not drawn)	?	?	?	13.8%
CCOC(CNC(=O)c1ccc2nc(N3CCC(C)CC3)sc2c1)OCC	?	-1.3%	9.28µM*	-4.0%
CCOc1ccccc1NC(=O)CSc1nnc(-c2ccco2)n1Cc1ccco1	?	50.1µM*	?	2.8%
COc1cccc(C(=O)NC2CCCN(C3Cc4ccccc4C3)C2)c1OC (stereo not drawn)	-12.6%	0.6%	3.6%	6.0%
COc1ccc(CCNC(=O)c2ccc(OCc3c(C)noc3C)c(OC)c2)cc1	.	.	.	-0.3%
Cc1ccc(Cl)cc1-n1c(CCC(=O)O)ccc1-c1cccs1	.	39.8µM*	.	.
CCOc1ccc(S(=O)(=O)c2cn(Cc3ccc(C)cc3)c3ccc(OC)cc3c2=O)cc1	.	-4.9%	.	.
COc1ccccc1NC(=O)c1sc2nc3n(c(=O)c2c1C)N=C(c1cccc(Br)c1)CS3	.	15.0%	.	.
Cc1ccc(NC(=O)c2ccc(NCCCN3CCOCC3)c([N+](=O)[O-])c2)cc1Cl	2.33µM*	-1.5%	78.6%	-13.7%
COc1ccc(CN(C)Cc2c(O)ccc3ccccc23)cc1	?	3.16µM*	26.2%	-0.6%
C/C(=C\c1ccc2c(c1)OCO2)C1Nc2cccc3cccc(c23)N1	-11.7%	20µM*	67.2%	2.1%
COc1ccc(-c2onc(C)c2-c2ccc(C(=O)OC(C)C)o2)c(O)c1	1.31µM*	6.1%	-9.1%	-20.0%
COCc1cc(=O)[nH]c(SCC(=O)c2ccccc2)n1	2.08µM*	1.4%	-20.2%	-1.1%
Nc1nonc1C(=O)NCCNCc1ccc(Cl)c(Cl)c1	.	8.8%	.	.
CCC(C)Sc1ccc([C@H]2N[C@@](Cc3ccccc3)(C(=O)OC)[C@H]3C(=O)N(CC)C(=O)[C@@H]23)cc1OC (stereo partly drawn)	3.29µM*	-22.8%	?	-1.0%
CCOC(=O)c1sc(NC(=O)CCN2C(=O)C3CCCCC3C2=O)cc1C (stereo not drawn)	14.7µM*	-0.8%	?	4.5%
COCc1cc(C)nc(NC2CCCCC2)c1C#N	3.7µM*	5.8%	-26.9%	-5.4%
CC1CCC(N2CCNCC2)CC1 (stereo not drawn)	11.3%	-3.6%	14.7µM*	0.8%
CC(=O)OCC1(C)CN(c2ccccc2)NC1=O (stereo not drawn)	30.1%	7.94µM*	108.6%	-2.8%
COc1cc([N+](=O)[O-])ccc1Nc1nc(C)cc(C)n1	15.1%	7.8%	9.28µM*	-1.6%
